Results reported in PubChem BioAssay (NCI).
Values joined by “and” are separate entries in the source; they are usually repeats but may differ in a detail not shown here. Identical values can stand only once. About 83,000 compounds went through this panel and 20% of them were active in at least one assay; those are over-represented in the sample as a whole.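 Activity criterion: percent growth below 10, measured after cells in 96-well plates were exposed to a single compound concentration for 48 hours.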 Active and inactive are the calls of the source.

Columns and labels:
Test in all cases: NCI-60 one-dose screen, 48 h (100 = growth as untreated, 0 = no growth, -100 = all killed)
Conditions in all cases: 10 µM unless noted
T-47D breast = tested on: T-47D breast
BT-549 breast = tested on: BT-549 breast
MDA-MB-435 melanoma = tested on: MDA-MB-435 melanoma
SW-620 colon = tested on: SW-620 colon
MCF7 breast = tested on: MCF7 breast
HCT-116 colon = tested on: HCT-116 colon
HCC-2998 colon = tested on: HCC-2998 colon
KM12 colon = tested on: KM12 colon
MDA-MB-468 breast = tested on: MDA-MB-468 breast

Measured: growth

O=C1CCC(N2C(=O)c3cccc(NCCOCCOCCOCCC(=O)NCCCC(=O)NC(c4ccc5c(c4)OCO5)c4cc(Cl)c5cccnc5c4O)c3C2=O)C(=O)C1 (stereo not drawn)
inactive: T-47D breast 16% | BT-549 breast 11.3% | MDA-MB-435 melanoma 47.4% | SW-620 colon 39% | MCF7 breast 10.9% | HCT-116 colon 28.3% | HCC-2998 colon 30% | KM12 colon 13.4%
active: MDA-MB-468 breast -33.9%

COc1cc(CNC(=O)C[C@H](C)CCC=C(C)C)ccc1OCc1cn(-c2ccc(Cl)cc2Cl)nn1
inactive: T-47D breast 60.2% | BT-549 breast 83.7% | MDA-MB-435 melanoma 98.2% | SW-620 colon 89.3% | MCF7 breast 67.5% | HCT-116 colon 53.1% | HCC-2998 colon 92.5% | KM12 colon 93.1% | MDA-MB-468 breast 50.4%

N#CC1=C(c2ccco2)Nc2c(c(-c3ccccc3)nn2-c2ccccc2)C12C(=O)Nc1ccc(Br)cc12 (stereo not drawn)
inactive: T-47D breast 48.5% | BT-549 breast 70.4% | MDA-MB-435 melanoma 59.8% | SW-620 colon 46.3% | MCF7 breast 39.8% | HCC-2998 colon 91.8% | KM12 colon 66.4% | MDA-MB-468 breast 66.6%
active: HCT-116 colon 5.08%

O=C(CSc1nnc(-c2ccc(-c3nc4ccc(Cl)cc4[nH]3)cc2)o1)Nc1ccccc1
inactive: T-47D breast 93.3% | BT-549 breast 80% | MDA-MB-435 melanoma 17.5% | MCF7 breast 33.3% | HCC-2998 colon 98.9% | KM12 colon 34.1% | MDA-MB-468 breast 90.9%
active: SW-620 colon 0.173% | HCT-116 colon 5.65%

O=C(N/N=C/c1c[nH]c2ccccc12)Nc1ccc(F)c(Cl)c1
inactive: T-47D breast 34% | BT-549 breast 18.5% | SW-620 colon 41.3% | HCT-116 colon 25.5%
active: MDA-MB-435 melanoma 0.865% | MCF7 breast 9.25% | HCC-2998 colon 3.69% | KM12 colon -14.7% | MDA-MB-468 breast -1.93%

COc1cc(C=O)ccc1Oc1nc(Nc2ccc(F)cc2)nc(N(C)C)n1
inactive: T-47D breast 33.3% and 66.1% | BT-549 breast 77.3% and 16.5% | MDA-MB-435 melanoma 71.1% and 88.1% | SW-620 colon 94.4% and 50.4% | MCF7 breast 53.2% and 45.4% | HCT-116 colon 64.9% and 20.3% | HCC-2998 colon 108% and 75.6% | KM12 colon 99.3% and 68.5% | MDA-MB-468 breast 36.4% and 53.5%

Cc1ccc(Cl)cc1NC(=O)Nc1nc2ccc([N+](=O)[O-])cc2s1
active: T-47D breast -19.7% | BT-549 breast -30.3% | MDA-MB-435 melanoma -18.2% | SW-620 colon -21.9% | MCF7 breast 0.201% | HCT-116 colon -37.7% | HCC-2998 colon -10.1% | KM12 colon -2.73% | MDA-MB-468 breast -39.3%

Cc1nc(N)ncc1-c1ccc2ncnc(N3CCc4cc(F)c(Cl)cc43)c2c1
inactive: T-47D breast 28.1% | BT-549 breast 66.8% | MDA-MB-435 melanoma 94.6% | SW-620 colon 85.2% | MCF7 breast 41.7% | HCT-116 colon 70.4% | HCC-2998 colon 80.7% | KM12 colon 88.2%
active: MDA-MB-468 breast -22.5%

C/C(=N\Nc1ccc(C(=O)O)cc1)c1cnn(-c2cc(=O)[nH]c3ccc(C)cc23)c1C
inactive: T-47D breast 98.9% | BT-549 breast 88.4% | MDA-MB-435 melanoma 101% | SW-620 colon 110% | MCF7 breast 90.4% | HCT-116 colon 95.2% | HCC-2998 colon 108% | KM12 colon 99.9% | MDA-MB-468 breast 83.2%

CC(=O)Nc1ccc(S(=O)(=O)Nc2ccc(-c3ccc4c(c3)NC(=O)/C4=C\c3ccc[nH]3)cc2)cc1
inactive: T-47D breast 20.7% | BT-549 breast 42.6% | MDA-MB-435 melanoma 99.7% | SW-620 colon 114% | MCF7 breast 14.4% | HCT-116 colon 87.1% | HCC-2998 colon 96.9% | KM12 colon 51.6%
active: MDA-MB-468 breast -7.1%

COc1ccccc1/C=C/c1cccc(NC(=S)NCCCCN(C)C)c1
active: T-47D breast -58.7% | BT-549 breast -60.7% | MDA-MB-435 melanoma -91.6% | SW-620 colon 5.09% | MCF7 breast -73.9% | HCT-116 colon -43.4% | HCC-2998 colon -94.1% | KM12 colon -52.9% | MDA-MB-468 breast -86%

COc1cccc(/C=C/c2nc3ccccc3c(=O)n2CC(=O)Nc2ccccc2)c1
inactive: T-47D breast 36.7% | BT-549 breast 43.9% | MDA-MB-435 melanoma 70.6% | SW-620 colon 51.1% | MCF7 breast 41.6% | HCT-116 colon 35.7% | HCC-2998 colon 89.8% | KM12 colon 94.2% | MDA-MB-468 breast 83.4%

O=C(Nc1ccc(-c2ccc3c(c2)NC(=O)/C3=C\c2ccc[nH]2)cc1)Nc1ccc(Cl)c(Cl)c1
active: MCF7 breast 9.81% | KM12 colon 8.6% | MDA-MB-468 breast -16.8%
inactive: T-47D breast 18.8% | BT-549 breast 40.5% | MDA-MB-435 melanoma 62.6% | SW-620 colon 16.7% | HCT-116 colon 35.3% | HCC-2998 colon 83.5%

COc1ccc(N=Nc2c(N)nn3c(N)c(C#N)c(-c4ccccc4)nc23)cc1
inactive: T-47D breast 16.4% | MDA-MB-435 melanoma 62.5% | SW-620 colon 66.2% | MCF7 breast 14.5% | HCT-116 colon 20.2% | HCC-2998 colon 65.2% | KM12 colon 45% | MDA-MB-468 breast 31.7%
active: BT-549 breast -16.7%

C=CC(=O)N1CCN(c2ccc3nc4c(nc3c2C(F)(F)F)C(=O)c2ncccc2C4=O)CC1
inactive: BT-549 breast 10.1%
active: T-47D breast -4.37% | MDA-MB-435 melanoma -71.1% | SW-620 colon 4.1% | MCF7 breast -66.8% | HCT-116 colon -25.7% | HCC-2998 colon 5.17% | KM12 colon 9.15% | MDA-MB-468 breast -69.3%

O=C(N/N=C/c1c[nH]c2ccccc12)Nc1ccccc1Cl
active: BT-549 breast 1.24% | MDA-MB-435 melanoma 2.02% | MCF7 breast 1.71% | HCT-116 colon -12.7% | HCC-2998 colon -22% | KM12 colon -44.2% | MDA-MB-468 breast -21.3%
inactive: T-47D breast 44.9% | SW-620 colon 26.1%

COc1cc(CNC(=O)C[C@H](C)CCC=C(C)C)ccc1OCc1cn(-c2ccc(Br)cc2)nn1
inactive: T-47D breast 49.3% | BT-549 breast 93.6% | MDA-MB-435 melanoma 98.3% | SW-620 colon 91.7% | MCF7 breast 60.2% | HCT-116 colon 41.9% | HCC-2998 colon 95.8% | KM12 colon 94.6% | MDA-MB-468 breast 46.7%

CN1C(=O)/C(=C/c2ccco2)S/C1=N/c1nccs1
active: MDA-MB-468 breast -13.2%
inactive: T-47D breast 65.9% | BT-549 breast 112% | MDA-MB-435 melanoma 107% | SW-620 colon 106% | MCF7 breast 33.7% | HCT-116 colon 95.2% | HCC-2998 colon 107% | KM12 colon 98%

COc1ccccc1NC(=O)c1ccc(NC(=O)CCl)s1
inactive: T-47D breast 40.6% | HCC-2998 colon 27.2% | KM12 colon 25.8%
active: BT-549 breast -57.7% | MDA-MB-435 melanoma 0.365% | SW-620 colon -18.5% | MCF7 breast -35% | HCT-116 colon -68.5% | MDA-MB-468 breast -29.6%

COc1cc(CNC(=O)C[C@H](C)CCC=C(C)C)ccc1OCc1cn(-c2cccc(C(F)(F)F)c2)nn1
inactive: T-47D breast 32.4% | BT-549 breast 92.3% | MDA-MB-435 melanoma 74.9% | SW-620 colon 38.7% | MCF7 breast 56.8% | HCT-116 colon 12.5% | HCC-2998 colon 111% | KM12 colon 85% | MDA-MB-468 breast 64.9%

O=CNc1ccc(-n2cnc3cc(-c4ccc(O)cc4)ccc32)cc1
inactive: T-47D breast 63.6% | BT-549 breast 93.3% | MDA-MB-435 melanoma 82.8% | SW-620 colon 101% | MCF7 breast 71.8% | HCT-116 colon 85.6% | HCC-2998 colon 102% | KM12 colon 32.4% | MDA-MB-468 breast 86.1%

O=C(NN1C(=O)/C(=C/C=C/c2ccc([N+](=O)[O-])o2)SC1=S)c1ccc([N+](=O)[O-])cc1
active: T-47D breast -60.9% | BT-549 breast -93.2% | MDA-MB-435 melanoma -86.9% | SW-620 colon -77.7% | MCF7 breast -61.4% | HCT-116 colon -76.3% | HCC-2998 colon -94.8% | KM12 colon -94.9% | MDA-MB-468 breast -79.3%

COc1nc(N)ncc1-c1ccc2ncnc(N3CCc4cc(F)c(Cl)cc43)c2c1
active: T-47D breast -46.3% | HCT-116 colon -8.98% | MDA-MB-468 breast -24.9%
inactive: BT-549 breast 19.9% | MDA-MB-435 melanoma 68.2% | SW-620 colon 34.3% | MCF7 breast 29.8% | HCC-2998 colon 12.2% | KM12 colon 70%

COc1ccc(-c2cc(-c3cc(C(C)C)c(O)cc3C)nn2-c2ccc(S(N)(=O)=O)cc2)cc1
active: BT-549 breast -3.73% | MDA-MB-435 melanoma -58.2% | KM12 colon 2.28% | MDA-MB-468 breast -15.9%
inactive: T-47D breast 12.7% | SW-620 colon 28.2% | MCF7 breast 11% | HCT-116 colon 27.4% | HCC-2998 colon 45.9%

FC(F)(F)CN1CCN(CCn2c(C(F)(F)F)cc3c(Cl)ncnc32)CC1
inactive: T-47D breast 59.3% | MDA-MB-435 melanoma 38.7% | SW-620 colon 11.3% | MCF7 breast 25.3% | KM12 colon 70.7%
active: BT-549 breast -27.2% | HCT-116 colon 1.79% | HCC-2998 colon -96.7% | MDA-MB-468 breast -64%

COc1ccc(NC(=O)CSc2nnc(-c3ccc(-c4nc5ccccc5[nH]4)cc3)o2)cc1
active: HCT-116 colon 2.37%
inactive: T-47D breast 78.6% | BT-549 breast 27.3% | MDA-MB-435 melanoma 20.9% | SW-620 colon 11.4% | MCF7 breast 13.8% | HCC-2998 colon 92.7% | KM12 colon 30.5% | MDA-MB-468 breast 86.5%

Cc1[nH]nc2ccc3nc(-c4cn[nH]c4C(F)(F)F)c4c(c3c12)CCCC4
inactive: MDA-MB-435 melanoma 21.6%
active: T-47D breast 3.05% | BT-549 breast -82.4% | SW-620 colon -31.1% | MCF7 breast 5.54% | HCT-116 colon -49% | HCC-2998 colon -16.6% | KM12 colon 9.09% | MDA-MB-468 breast -45.6%
